According to the supplement of paper PMC4840960:
Where a name gives a salt, the structure may show the parent alone. ± gives the standard deviation of the averaged measurements.

These molecules were tested on E18 rat cortical neuron-glia co-culture (assay: fiber score / MBP score (myelination specific beyond OL differentiation) (ratio); higher = more myelination-specific MBP alignment). Settings: 1 µM; treatment time: 8 days (DIV5-DIV13).
In short: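 Primary E18 rat cortical co-cultures (papain-dissociated, 20,000 cells/well on poly-d-lysine/laminin 96-well plates) received library compounds at 1 or 5 µM in myelination medium from DIV5 to DIV13. Cells were fixed in 4 % paraformaldehyde and immunostained for MBP and Olig2 with DAPI, and four 10X fields per well in duplicate wells were analysed. The read-out is fiber score (continuous MBP fiber length per Olig2+ nucleus) divided by MBP score (thresholded MBP area × intensity per Olig2+ nucleus).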

Structure (SMILES)	fiber score / MBP score
CC(C)[N+](C)(CCOC(=O)C1c2ccccc2Oc2ccccc21)C(C)C [Propantheline]	0.889
Cn1c(=O)c2nc[nH]c2n(C)c1=O [Theophylline]	0.93
CN(C)CCc1c[nH]c2ccc(C[C@H]3COC(=O)N3)cc12 [Zolmitriptan]	0.791
CCCCNC(=O)NS(=O)(=O)c1ccc(C)cc1 [Tolbutamide]	0.923
CCCc1nc(C(C)(C)O)c(C(=O)O)n1Cc1ccc(-c2ccccc2-c2nnn[nH]2)cc1 [Olmesartan]	0.778
CN1CCN(C2=Nc3ccccc3Oc3ccc(Cl)cc32)CC1 [Loxapine]	0.561
COc1ccc(CC2c3cc(OC)c(OC)cc3CC[N+]2(C)CCC(=O)OCCCCCOC(=O)CC[N+]2(C)CCc3cc(OC)c(OC)cc3C2Cc2ccc(OC)c(OC)c2)cc1OC (configuration not stated) [Atracurium]	0.771
CC1CNc2c(cccc2S(=O)(=O)N[C@@H](CCCNC(=N)N)C(=O)N2CC[C@@H](C)C[C@@H]2C(=O)O)C1 (some centres not stated) [Argatroban]	0.647
CC(C)C(=O)Nc1ccc([N+](=O)[O-])c(C(F)(F)F)c1 [Flutamide]	0.826
CC(=O)Nc1nnc(S(N)(=O)=O)s1 [Acetazolamide]	0.846
O=c1n(CCCN2CCN(c3cccc(Cl)c3)CC2)nc2ccccn12 [Trazodone]	0.819
O=C(O)c1cccnc1 [Niacin]	1.05
CCOc1cc(N)c(Cl)cc1C(=O)NCC1CN(Cc2ccc(F)cc2)CCO1 (configuration not stated) [Mosapride]	0.736
OC[C@H]1O[C@@H](Oc2cc(O)cc(/C=C/c3ccc(O)cc3)c2)[C@H](O)[C@@H](O)[C@@H]1O [Polydatin]	0.578
CCOC(=O)c1ncn2c1CN(C)C(=O)c1cc(F)ccc1-2 [Flumazenil]	0.859
COc1ccc2cc(CCC(C)=O)ccc2c1 [Nabumetone]	0.801
CC(C(=O)O)c1cccc(C(=O)c2ccccc2)c1 (configuration not stated) [Ketoprofen]	0.813
CN1C2CCCC1CC(NC(=O)c1nn(C)c3ccccc13)C2 (configuration not stated) [Granisetron]	0.781
Clc1cccc(Cl)c1NC1=NCCN1 [Clonidine hydrochloride]	0.735
Cc1cccc(Nc2ccccc2C(=O)O)c1C [Mefenamic Acid]	0.791
COC(=O)C1=C(C)NC(C)=C(C(=O)OC(C)C)C1c1cccc2nonc12 (configuration not stated) [Isradipine]	0.618
CN(C)CCCC1(c2ccc(F)cc2)OCc2cc(C#N)ccc21 (configuration not stated) [Citalopram]	0.773 ± 0.29
Cc1ccc(NC(=O)c2ccc(CN3CCN(C)CC3)cc2)cc1Nc1nccc(-c2cccnc2)n1 [Imatinib mesylate]	0.424
COC(=O)C1=C(C)NC(C)=C(C(=O)OC)C1c1ccccc1[N+](=O)[O-] [Nifedipine]	0.768
CCC(=O)O[C@@H]1CC(=O)O[C@H](C)C/C=C/C=C/[C@H](O)[C@H](C)C[C@H](CC=O)[C@H](O[C@@H]2O[C@H](C)[C@@H](O[C@H]3C[C@@](C)(O)[C@@H](OC(=O)CC)[C@H](C)O3)[C@H](N(C)C)[C@H]2O)[C@H]1OC [Midecamycin]	0.757
COC(=O)CCc1ccc(OCC(O)CNC(C)C)cc1 (configuration not stated) [Esmolol]	1.07
Cc1cc2c(s1)Nc1ccccc1N=C2N1CCN(C)CC1 [Olanzapine]	1.2
C[C@]12CCC(=O)C=C1CC[C@@H]1[C@@H]2[C@@H](O)C[C@@]2(C)[C@H]1CC[C@]2(O)C(=O)COC(=O)CCC(=O)O [Cortisol succinate]	0.943

Same assay, conditions: 5 µM; treatment time: 8 days (DIV5-DIV13)

Structure (SMILES)	fiber score / MBP score
COc1ccccc1N1CCN(CC(O)COc2cccc3ccccc23)CC1 (configuration not stated) [Naftopidil]	0.695
C#C[C@]1(O)CC[C@H]2[C@@H]3[C@H](C)CC4=C(CCC(=O)C4)[C@H]3CC[C@@]21C [Tibolone]	0.773
CC(=O)/N=c1/sc(S(N)(=O)=O)nn1C [Methazolamide]	0.672
CCCc1nc2c(C)cc(-c3nc4ccccc4n3C)cc2n1Cc1ccc(-c2ccccc2C(=O)O)cc1 [Telmisartan]	0.799
CN(Cc1cnc2nc(N)nc(N)c2n1)c1ccc(C(=O)N[C@@H](CCC(=O)O)C(=O)O)cc1 [Methotrexate]	1.53
COc1ccc([C@@H]2Sc3ccccc3N(CCN(C)C)C(=O)[C@@H]2OC(C)=O)cc1 [Diltiazem]	0.558
CN1CCC(=C2c3ccccc3CCc3sccc32)CC1 [Pizotyline]	0.636
COc1cc(OC)c(C(=O)CCCN2CCCC2)c(OC)c1 [Buflomedil]	0.768
CC(=O)OCC(=O)[C@@]12OC(C)(C)O[C@@H]1C[C@H]1[C@@H]3C[C@H](F)C4=CC(=O)C=C[C@]4(C)[C@@]3(F)[C@@H](O)C[C@@]12C [Fluocinonide]	0.291
C[C@]12C[C@H](O)[C@H]3[C@@H](CCC4=CC(=O)CC[C@@]43C)[C@@H]1CC[C@@H]2C(=O)CO [Corticosterone]	0.702
C[C@@H]1C[C@H]2[C@@H]3C[C@H](F)C4=CC(=O)C(Cl)=C[C@]4(C)[C@@]3(F)[C@@H](O)C[C@]2(C)[C@@]1(O)C(=O)CO [Halometasone hydrate]	0.394
CC(C)[N+](C)(CCOC(=O)C1c2ccccc2Oc2ccccc21)C(C)C [Propantheline]	0.949
Cn1c(=O)c2nc[nH]c2n(C)c1=O [Theophylline]	0.671
CN(C)CCc1c[nH]c2ccc(C[C@H]3COC(=O)N3)cc12 [Zolmitriptan]	0.785
CCCCNC(=O)NS(=O)(=O)c1ccc(C)cc1 [Tolbutamide]	0.898
CCCc1nc(C(C)(C)O)c(C(=O)O)n1Cc1ccc(-c2ccccc2-c2nnn[nH]2)cc1 [Olmesartan]	0.698
CN1CCN(C2=Nc3ccccc3Oc3ccc(Cl)cc32)CC1 [Loxapine]	0.903
COc1ccc(CC2c3cc(OC)c(OC)cc3CC[N+]2(C)CCC(=O)OCCCCCOC(=O)CC[N+]2(C)CCc3cc(OC)c(OC)cc3C2Cc2ccc(OC)c(OC)c2)cc1OC (configuration not stated) [Atracurium]	0.948
CC1CNc2c(cccc2S(=O)(=O)N[C@@H](CCCNC(=N)N)C(=O)N2CC[C@@H](C)C[C@@H]2C(=O)O)C1 (some centres not stated) [Argatroban]	0.566
CC(C)C(=O)Nc1ccc([N+](=O)[O-])c(C(F)(F)F)c1 [Flutamide]	0.938

Structure (SMILES)	fiber score / MBP score
CC(=O)Nc1nnc(S(N)(=O)=O)s1 [Acetazolamide]	0.99
O=c1n(CCCN2CCN(c3cccc(Cl)c3)CC2)nc2ccccn12 [Trazodone]	0.5
O=C(O)c1cccnc1 [Niacin]	0.998
CCOc1cc(N)c(Cl)cc1C(=O)NCC1CN(Cc2ccc(F)cc2)CCO1 (configuration not stated) [Mosapride]	0.556
OC[C@H]1O[C@@H](Oc2cc(O)cc(/C=C/c3ccc(O)cc3)c2)[C@H](O)[C@@H](O)[C@@H]1O [Polydatin]	0.769
CCOC(=O)c1ncn2c1CN(C)C(=O)c1cc(F)ccc1-2 [Flumazenil]	0.835
COc1ccc2cc(CCC(C)=O)ccc2c1 [Nabumetone]	1.17
CC(C(=O)O)c1cccc(C(=O)c2ccccc2)c1 (configuration not stated) [Ketoprofen]	0.972
CN1C2CCCC1CC(NC(=O)c1nn(C)c3ccccc13)C2 (configuration not stated) [Granisetron]	1.1
Clc1cccc(Cl)c1NC1=NCCN1 [Clonidine hydrochloride]	0.879
Cc1cccc(Nc2ccccc2C(=O)O)c1C [Mefenamic Acid]	1.3
COC(=O)C1=C(C)NC(C)=C(C(=O)OC(C)C)C1c1cccc2nonc12 (configuration not stated) [Isradipine]	0.922
CN(C)CCCC1(c2ccc(F)cc2)OCc2cc(C#N)ccc21 (configuration not stated) [Citalopram]	0.571 ± 0.19
Cc1ccc(NC(=O)c2ccc(CN3CCN(C)CC3)cc2)cc1Nc1nccc(-c2cccnc2)n1 [Imatinib mesylate]	0.773
COC(=O)C1=C(C)NC(C)=C(C(=O)OC)C1c1ccccc1[N+](=O)[O-] [Nifedipine]	0.919
CCC(=O)O[C@@H]1CC(=O)O[C@H](C)C/C=C/C=C/[C@H](O)[C@H](C)C[C@H](CC=O)[C@H](O[C@@H]2O[C@H](C)[C@@H](O[C@H]3C[C@@](C)(O)[C@@H](OC(=O)CC)[C@H](C)O3)[C@H](N(C)C)[C@H]2O)[C@H]1OC [Midecamycin]	1.13
COC(=O)CCc1ccc(OCC(O)CNC(C)C)cc1 (configuration not stated) [Esmolol]	0.988
Cc1cc2c(s1)Nc1ccccc1N=C2N1CCN(C)CC1 [Olanzapine]	0.751
C[C@]12CCC(=O)C=C1CC[C@@H]1[C@@H]2[C@@H](O)C[C@@]2(C)[C@H]1CC[C@]2(O)C(=O)COC(=O)CCC(=O)O [Cortisol succinate]	1.41
